# What was measured:
# Assay in all cases: PBM binding z-score (relative to random genomic background probes); higher = stronger binding; sequences stand for … in GC…GCGATTGACAGCGTAGAATGAAGG
# [1] = tested on: FXR:RXRa (NR concentration 270 nM, RXRa partner concentration 90 nM)
# How it was run: (§1)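 Antibodies against each partner of ligand-free nuclear receptor dimers (one per run) detected binding on custom Agilent 4×180K protein-binding microarrays after 1 h incubation. The double-stranded probes had 34-nt variable regions carrying direct-repeat seeds, single-nucleotide variants, half-site ablations and random human genomic background sequences. Binding z-scores, from regression-normalized fluorescence, use the random background probes as reference.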
# [2] = tested on: LXRa:RXRa (NR concentration 270 nM, RXRa partner concentration 90 nM)
# How it was run: as §1
# [3] = tested on: LXRa homodimer (NR concentration 270 nM)
# How it was run: as §1
# [4] = tested on: LXRb:RXRa (NR concentration 270 nM, RXRa partner concentration 90 nM)
# How it was run: as §1
# [5] = tested on: LXRb homodimer (NR concentration 270 nM)
# How it was run: as §1
# [6] = tested on: PPARa:RXRa (NR concentration 270 nM, RXRa partner concentration 90 nM)
# How it was run: as §1
# [7] = tested on: PPARg:RXRa (NR concentration 180 nM, RXRa partner concentration 90 nM)
# How it was run: as §1
# [8] = tested on: PPARg:RXRa 270nM:90nM, anti-RXR (NR concentration 270 nM, RXRa partner concentration 90 nM)
# How it was run: as §1
# [9] = tested on: PPARg:RXRa 30nM:10nM, anti-RXR (NR concentration 30 nM, RXRa partner concentration 10 nM)
# How it was run: as §1
# [10] = tested on: PPARg:RXRa 90nM:30nM, anti-RXR (NR concentration 90 nM, RXRa partner concentration 30 nM)
# How it was run: as §1
# [11] = tested on: PPARg:RXRa DBDmut IVT, anti-RXR (DBD mutation: RXRa K156A/R161A, NR concentration 270 nM, RXRa partner concentration 90 nM)
# How it was run: as §1
# [12] = tested on: PPARg:RXRa IVT, anti-PPARg (NR concentration 270 nM, RXRa partner concentration 90 nM)
# How it was run: as §1
# [13] = tested on: PPARg DBDmut:RXRa IVT, anti-PPARg (DBD mutation: PPARg1 K132A/R137A, NR concentration 270 nM, RXRa partner concentration 90 nM)
# How it was run: as §1
# [14] = tested on: PPARg DBDmut IVT, anti-PPARg (DBD mutation: PPARg1 K132A/R137A, NR concentration 270 nM)
# How it was run: as §1
# [15] = tested on: PPARg homodimer (NR concentration 180 nM)
# How it was run: as §1
# [16] = tested on: PXR:RXRa (NR concentration 270 nM, RXRa partner concentration 90 nM)
# How it was run: as §1
# [17] = tested on: PXR homodimer (NR concentration 270 nM)
# How it was run: as §1
# [18] = tested on: RARa:RXR (NR concentration 270 nM, RXRa partner concentration 90 nM)
# How it was run: as §1
# [19] = tested on: RARa homodimer (NR concentration 270 nM)
# How it was run: as §1
# [20] = tested on: RARb:RXRa (NR concentration 270 nM, RXRa partner concentration 90 nM)
# How it was run: as §1
Sequence,PBM binding z-score [1],PBM binding z-score [2],PBM binding z-score [3],PBM binding z-score [4],PBM binding z-score [5],PBM binding z-score [6],PBM binding z-score [7],PBM binding z-score [8],PBM binding z-score [9],PBM binding z-score [10],PBM binding z-score [11],PBM binding z-score [12],PBM binding z-score [13],PBM binding z-score [14],PBM binding z-score [15],PBM binding z-score [16],PBM binding z-score [17],PBM binding z-score [18],PBM binding z-score [19],PBM binding z-score [20]
CCTACTGGGCCAAAAAGGTCATTCATGCCGATAA,3.81,4.85,4.27,4.54,0.914,4.85,3.37,4.13,1.87,3.58,3.69,3.97,-0.431,0.123,4.57,5.41,4.84,5.86,2.12,4.22
CAAACTAGCTCACCGGAAGGTCAAAGTCCGCATG,2.99,3.06,3.46,3.43,1.02,3.16,0.628,1.58,0.364,0.774,0.993,1.36,-0.25,0.542,2.25,3.37,1.23,3.64,0.685,3.17
GCTGCTAGGTCAGGTTGGTAAGCTAACGGGTACG,1.13,0.523,-0.37,0.0783,-0.406,1.51,0.427,0.848,-0.218,0.338,2.81,2.17,-1.03,-1.39,0.662,-0.0241,-0.591,0.597,-0.659,3.09
CTCGAAAGGTCGCTTGAGGTGAGTATACGGATAA,4.18,3.88,-0.291,2.68,-0.203,4.15,2.15,2.92,0.841,1.64,0.887,1.84,-0.0758,0.0176,1.47,4.26,0.207,3.93,0.149,3.61
TAGCCTAGGTCCTTGGGCCAGTATAGTACGCATC,-1.55,-1.18,-1.24,-1.1,-1.16,-1.2,-0.0575,-0.847,-0.771,-0.944,-1,-0.913,-2.61,-1.34,-2.22,-1.19,-1.2,-1.44,-2.43,-0.495
TCAGAAAGGTGAAGGTAACTCAGGTACGCAGTCG,1.82,2.61,0.105,1.67,-0.156,2.97,1.75,3.44,4.63,4.04,4.06,2.93,0.125,0.136,0.958,1.12,0.164,1.88,0.504,3.25
TCGAGTAGGTTAGCGGCATTCAGAATGGCGTCGA,-0.731,-0.487,-0.848,-0.653,-1.3,0.0919,-0.173,0.409,0.448,0.475,1.81,0.944,-1.28,-0.893,-1.05,-0.724,-0.924,-0.504,-1.29,0.21
GATACAGGGTCAGATAGAGGCCAGAGTATGGAAA,4.95,3.16,0.138,3.03,0.456,4.58,3.32,3.11,1.18,2.09,1,2.53,1.35,0.368,2.7,3.26,0.844,4.13,0.243,3.97
GCTCGGAGGACAAGATCAGAGCTTTGTCCGTAGA,-0.699,-0.742,-0.685,-0.96,-0.96,-0.552,-0.773,-0.906,-1.18,-1.04,-0.785,-0.327,-1.13,-1.46,-1.73,-0.776,-0.689,-0.823,-1.48,0.581
CACACTAGGTCACCGGAAGGTCAAAGTCCGCATG,6.4,6.18,6.43,5.72,2.16,6.24,8.71,7.07,4.59,6.32,7.26,8.19,3.49,0.952,7.05,6.16,2.43,7.66,2.69,5.52
TCTCTTAGTTGATTAGGGCAACCGAAACAGCGGA,0.698,0.799,0.13,0.868,1.26,1.22,0.00699,2.24,3.88,3.1,2.63,1.67,0.796,1.17,1.28,0.757,0.477,0.892,0.846,1.51
GCTATTAGTTGCAAGGGCAACCGAATGATTCTCG,0.225,0.26,-0.0244,0.193,0.0622,0.193,0.483,0.912,0.0952,0.546,0.729,0.0802,-0.249,-0.171,0.499,0.243,0.11,-0.00266,-0.474,1.37
CGTCCAAGGTCAGCAGGACAGTGAAAGCGACGTG,5.11,3,-0.143,2.24,-0.588,4.36,2.83,3.16,0.274,2.07,2.27,2.58,0.502,-0.859,1.75,2.27,0.176,2.92,0.175,5.17
ACAGACAGGCGAGTGAAGGTAACTCAGCTGGACG,0.222,-0.221,-0.463,-0.649,-0.426,-0.25,0.686,-0.142,-0.453,-0.153,-0.427,-0.121,0.466,-0.29,0.0641,-0.279,-0.674,0.193,-0.258,0.0266
